We go through three molecules from ChEMBL document CHEMBL1961873, “Compounds: GSK PKIS; Assays: Nanosyn kinase panel” (2012).

The target of experiment [1] is T1, Serine/threonine-protein kinase Nek9 (Homo sapiens) (UniProt Q8TD19).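 Also: each value is a mean percent inhibition of NEK9.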
T1 sequence (whole entry): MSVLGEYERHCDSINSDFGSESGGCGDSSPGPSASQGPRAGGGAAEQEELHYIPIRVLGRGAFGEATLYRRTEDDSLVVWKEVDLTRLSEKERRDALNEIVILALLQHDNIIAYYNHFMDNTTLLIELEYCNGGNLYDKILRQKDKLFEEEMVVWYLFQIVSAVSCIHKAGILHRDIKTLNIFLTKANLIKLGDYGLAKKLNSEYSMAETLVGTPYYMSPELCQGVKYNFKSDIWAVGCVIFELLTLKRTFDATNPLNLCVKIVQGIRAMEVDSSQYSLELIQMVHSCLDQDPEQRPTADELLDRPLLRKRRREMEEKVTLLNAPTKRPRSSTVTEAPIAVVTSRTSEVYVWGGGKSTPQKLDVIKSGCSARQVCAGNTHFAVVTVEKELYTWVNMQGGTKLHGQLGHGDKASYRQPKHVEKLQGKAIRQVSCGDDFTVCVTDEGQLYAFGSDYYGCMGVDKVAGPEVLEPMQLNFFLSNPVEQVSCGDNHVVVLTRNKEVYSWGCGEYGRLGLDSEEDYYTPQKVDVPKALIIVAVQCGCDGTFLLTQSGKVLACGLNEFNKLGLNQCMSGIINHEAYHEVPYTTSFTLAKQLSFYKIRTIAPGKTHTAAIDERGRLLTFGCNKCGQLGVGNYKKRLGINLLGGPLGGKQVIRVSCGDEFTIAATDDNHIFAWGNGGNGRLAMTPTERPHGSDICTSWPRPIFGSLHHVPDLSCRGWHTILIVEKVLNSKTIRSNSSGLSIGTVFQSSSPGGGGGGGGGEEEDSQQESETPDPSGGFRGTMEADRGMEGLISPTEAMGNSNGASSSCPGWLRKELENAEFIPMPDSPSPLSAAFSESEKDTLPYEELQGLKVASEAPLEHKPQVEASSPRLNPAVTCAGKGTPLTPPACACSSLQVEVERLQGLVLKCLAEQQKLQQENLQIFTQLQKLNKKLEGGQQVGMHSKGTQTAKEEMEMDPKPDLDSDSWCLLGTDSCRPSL
The conditions noted are these: at 1 µM.

Experiment [2] deals with Serine/threonine-protein kinase PLK1 (Homo sapiens) (UniProt P53350). As to conditions: at 0.1 µM.
Experiment [3] shares this target. The conditions noted are these: at 1 µM.
In experiment [4] the target is T2, Dual specificity protein kinase TTK (Homo sapiens) (UniProt P33981).
T2 sequence (whole entry): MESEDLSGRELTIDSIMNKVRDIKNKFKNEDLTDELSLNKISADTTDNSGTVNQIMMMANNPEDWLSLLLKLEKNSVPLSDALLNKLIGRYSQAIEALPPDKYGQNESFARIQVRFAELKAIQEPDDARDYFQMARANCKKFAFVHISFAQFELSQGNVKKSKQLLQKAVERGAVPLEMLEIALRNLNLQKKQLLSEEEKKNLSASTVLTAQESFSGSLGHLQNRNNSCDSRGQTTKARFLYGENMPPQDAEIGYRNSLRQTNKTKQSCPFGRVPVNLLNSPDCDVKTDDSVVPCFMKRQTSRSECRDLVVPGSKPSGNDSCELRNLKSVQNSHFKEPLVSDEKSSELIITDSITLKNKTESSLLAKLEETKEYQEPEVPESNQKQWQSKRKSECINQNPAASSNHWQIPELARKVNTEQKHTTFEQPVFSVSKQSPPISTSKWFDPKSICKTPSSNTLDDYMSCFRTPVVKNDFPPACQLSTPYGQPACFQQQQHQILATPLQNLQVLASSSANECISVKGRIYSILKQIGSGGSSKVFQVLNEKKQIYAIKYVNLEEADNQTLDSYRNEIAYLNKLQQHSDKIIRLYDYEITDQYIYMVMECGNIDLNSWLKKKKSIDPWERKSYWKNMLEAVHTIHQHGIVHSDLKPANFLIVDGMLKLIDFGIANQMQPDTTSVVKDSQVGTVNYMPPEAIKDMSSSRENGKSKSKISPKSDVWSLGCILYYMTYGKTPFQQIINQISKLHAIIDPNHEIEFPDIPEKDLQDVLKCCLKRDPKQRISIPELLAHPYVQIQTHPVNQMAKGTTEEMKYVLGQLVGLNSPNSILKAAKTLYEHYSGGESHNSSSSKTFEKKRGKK
The conditions noted are these: at 0.1 µM.

In experiment [5] the test system is T3, Receptor-type tyrosine-protein kinase FLT3 (Homo sapiens), P36888 [D835Y].
T3 sequence (whole entry): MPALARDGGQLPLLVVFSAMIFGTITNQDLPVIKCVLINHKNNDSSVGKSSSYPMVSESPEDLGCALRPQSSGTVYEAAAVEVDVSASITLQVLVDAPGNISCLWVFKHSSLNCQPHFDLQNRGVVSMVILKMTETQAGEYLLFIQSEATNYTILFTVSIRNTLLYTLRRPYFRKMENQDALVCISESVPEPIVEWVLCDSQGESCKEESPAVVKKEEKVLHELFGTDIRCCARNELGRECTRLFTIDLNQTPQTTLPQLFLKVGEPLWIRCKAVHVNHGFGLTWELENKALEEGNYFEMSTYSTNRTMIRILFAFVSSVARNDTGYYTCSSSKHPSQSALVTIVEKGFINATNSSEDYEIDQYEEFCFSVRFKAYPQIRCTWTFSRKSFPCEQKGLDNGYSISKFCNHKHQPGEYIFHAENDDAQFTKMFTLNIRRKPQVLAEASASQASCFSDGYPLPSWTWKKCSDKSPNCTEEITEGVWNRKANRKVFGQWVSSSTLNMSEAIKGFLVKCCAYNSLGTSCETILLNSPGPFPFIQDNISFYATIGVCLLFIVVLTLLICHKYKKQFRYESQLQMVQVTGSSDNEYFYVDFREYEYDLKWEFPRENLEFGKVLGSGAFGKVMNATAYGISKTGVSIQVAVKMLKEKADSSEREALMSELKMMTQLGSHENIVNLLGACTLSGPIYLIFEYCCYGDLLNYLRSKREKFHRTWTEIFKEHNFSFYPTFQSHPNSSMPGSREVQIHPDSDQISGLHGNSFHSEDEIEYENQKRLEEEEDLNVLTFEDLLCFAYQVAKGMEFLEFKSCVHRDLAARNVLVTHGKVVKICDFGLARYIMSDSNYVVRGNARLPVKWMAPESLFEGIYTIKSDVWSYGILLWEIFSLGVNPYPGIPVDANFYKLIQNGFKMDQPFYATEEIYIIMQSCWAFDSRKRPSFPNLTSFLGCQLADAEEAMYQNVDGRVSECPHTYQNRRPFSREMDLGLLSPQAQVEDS
As to conditions: at 1 µM.

For experiment [6], the target named is Vascular endothelial growth factor receptor 3 (Homo sapiens) (UniProt P35916). As to conditions: at 0.1 µM.
Experiment [7] has the same target. The conditions noted are these: at 1 µM.
For experiment [8], the target named is Macrophage colony-stimulating factor 1 receptor (Homo sapiens) (UniProt P07333). The conditions noted are these: at 0.1 µM.
Experiment [9] has the same target. The conditions noted are these: at 1 µM.
In experiment [10] the target is Tyrosine-protein kinase Fyn (Homo sapiens) (UniProt P06241). The conditions noted are these: at 0.1 µM.
For experiment [11] the target is unchanged. As to conditions: at 1 µM.
Experiment [12] deals with Tyrosine-protein kinase HCK (Homo sapiens) (UniProt P08631). As to conditions: at 0.1 µM.
Experiment [13] has the same target. As to conditions: at 1 µM.
In experiment [14] the target is Insulin-like growth factor 1 receptor (Homo sapiens) (UniProt P08069). As to conditions: at 0.1 µM.
The target is the same in experiment [15]. The conditions noted are these: at 1 µM.
Experiment [16] addresses Insulin receptor (Homo sapiens) (UniProt P06213). As to conditions: at 0.1 µM.
For experiment [17] the target is unchanged. As to conditions: at 1 µM.
Experiment [18] deals with Insulin receptor-related protein (Homo sapiens) (UniProt P14616). As to conditions: at 0.1 µM.
Experiment [19] shares this target. The conditions noted are these: at 1 µM.
Experiment [20] deals with T4, Tyrosine-protein kinase ITK/TSK (Homo sapiens) (UniProt Q08881).
T4 sequence (whole entry): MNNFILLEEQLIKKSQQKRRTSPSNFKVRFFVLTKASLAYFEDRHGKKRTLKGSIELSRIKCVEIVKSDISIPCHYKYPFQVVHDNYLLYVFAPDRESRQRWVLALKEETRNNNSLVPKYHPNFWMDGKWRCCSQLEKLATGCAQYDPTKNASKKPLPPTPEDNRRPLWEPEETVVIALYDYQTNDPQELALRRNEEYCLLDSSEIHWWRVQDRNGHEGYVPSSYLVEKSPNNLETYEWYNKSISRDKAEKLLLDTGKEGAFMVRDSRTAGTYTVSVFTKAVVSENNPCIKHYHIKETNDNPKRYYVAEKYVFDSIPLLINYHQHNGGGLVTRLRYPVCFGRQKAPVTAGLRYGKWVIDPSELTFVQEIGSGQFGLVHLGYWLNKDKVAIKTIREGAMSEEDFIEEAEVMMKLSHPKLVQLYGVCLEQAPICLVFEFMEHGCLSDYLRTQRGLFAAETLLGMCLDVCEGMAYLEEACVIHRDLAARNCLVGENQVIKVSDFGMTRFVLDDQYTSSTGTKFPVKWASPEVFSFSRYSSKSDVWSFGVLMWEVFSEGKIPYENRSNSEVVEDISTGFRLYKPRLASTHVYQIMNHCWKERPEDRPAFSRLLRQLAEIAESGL
The conditions noted are these: at 0.1 µM.

Molecules are shown by their SMILES.

Chain of Vascular endothelial growth factor receptor 3 (Homo sapiens) (P35916 whole entry): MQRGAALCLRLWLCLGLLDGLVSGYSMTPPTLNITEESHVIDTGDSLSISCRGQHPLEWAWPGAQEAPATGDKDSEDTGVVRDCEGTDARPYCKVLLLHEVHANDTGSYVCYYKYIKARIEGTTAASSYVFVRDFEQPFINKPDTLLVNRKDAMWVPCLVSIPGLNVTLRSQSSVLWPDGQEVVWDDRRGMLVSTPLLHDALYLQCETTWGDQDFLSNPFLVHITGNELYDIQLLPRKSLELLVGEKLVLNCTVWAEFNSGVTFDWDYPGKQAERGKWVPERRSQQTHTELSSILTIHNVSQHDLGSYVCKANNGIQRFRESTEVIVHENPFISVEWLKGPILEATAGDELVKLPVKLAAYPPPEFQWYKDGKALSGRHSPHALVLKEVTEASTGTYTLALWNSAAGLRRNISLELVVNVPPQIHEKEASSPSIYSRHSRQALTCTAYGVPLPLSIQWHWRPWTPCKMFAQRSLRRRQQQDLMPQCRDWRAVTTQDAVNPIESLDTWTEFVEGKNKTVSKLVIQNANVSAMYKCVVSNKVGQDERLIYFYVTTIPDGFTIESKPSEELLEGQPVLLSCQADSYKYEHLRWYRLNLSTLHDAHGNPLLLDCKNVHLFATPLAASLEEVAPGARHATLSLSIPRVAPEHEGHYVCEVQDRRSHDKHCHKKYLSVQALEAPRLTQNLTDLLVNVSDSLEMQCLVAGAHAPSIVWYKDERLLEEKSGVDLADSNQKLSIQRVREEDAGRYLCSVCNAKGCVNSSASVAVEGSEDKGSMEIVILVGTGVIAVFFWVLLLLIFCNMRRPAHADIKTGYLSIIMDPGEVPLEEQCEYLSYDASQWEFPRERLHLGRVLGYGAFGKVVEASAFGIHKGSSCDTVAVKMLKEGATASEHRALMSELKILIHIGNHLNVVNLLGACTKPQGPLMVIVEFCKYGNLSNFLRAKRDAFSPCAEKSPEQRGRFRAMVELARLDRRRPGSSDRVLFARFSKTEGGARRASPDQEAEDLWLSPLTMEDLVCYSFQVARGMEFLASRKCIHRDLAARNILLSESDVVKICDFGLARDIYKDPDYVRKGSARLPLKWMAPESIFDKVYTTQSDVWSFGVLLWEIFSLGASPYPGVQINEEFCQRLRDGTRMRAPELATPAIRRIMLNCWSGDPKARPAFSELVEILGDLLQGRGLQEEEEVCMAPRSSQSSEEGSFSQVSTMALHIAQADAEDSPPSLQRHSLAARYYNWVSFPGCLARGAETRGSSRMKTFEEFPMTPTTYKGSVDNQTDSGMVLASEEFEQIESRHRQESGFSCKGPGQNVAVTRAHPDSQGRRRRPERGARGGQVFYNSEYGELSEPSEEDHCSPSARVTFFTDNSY
Chain of Macrophage colony-stimulating factor 1 receptor (Homo sapiens) (P07333 whole entry): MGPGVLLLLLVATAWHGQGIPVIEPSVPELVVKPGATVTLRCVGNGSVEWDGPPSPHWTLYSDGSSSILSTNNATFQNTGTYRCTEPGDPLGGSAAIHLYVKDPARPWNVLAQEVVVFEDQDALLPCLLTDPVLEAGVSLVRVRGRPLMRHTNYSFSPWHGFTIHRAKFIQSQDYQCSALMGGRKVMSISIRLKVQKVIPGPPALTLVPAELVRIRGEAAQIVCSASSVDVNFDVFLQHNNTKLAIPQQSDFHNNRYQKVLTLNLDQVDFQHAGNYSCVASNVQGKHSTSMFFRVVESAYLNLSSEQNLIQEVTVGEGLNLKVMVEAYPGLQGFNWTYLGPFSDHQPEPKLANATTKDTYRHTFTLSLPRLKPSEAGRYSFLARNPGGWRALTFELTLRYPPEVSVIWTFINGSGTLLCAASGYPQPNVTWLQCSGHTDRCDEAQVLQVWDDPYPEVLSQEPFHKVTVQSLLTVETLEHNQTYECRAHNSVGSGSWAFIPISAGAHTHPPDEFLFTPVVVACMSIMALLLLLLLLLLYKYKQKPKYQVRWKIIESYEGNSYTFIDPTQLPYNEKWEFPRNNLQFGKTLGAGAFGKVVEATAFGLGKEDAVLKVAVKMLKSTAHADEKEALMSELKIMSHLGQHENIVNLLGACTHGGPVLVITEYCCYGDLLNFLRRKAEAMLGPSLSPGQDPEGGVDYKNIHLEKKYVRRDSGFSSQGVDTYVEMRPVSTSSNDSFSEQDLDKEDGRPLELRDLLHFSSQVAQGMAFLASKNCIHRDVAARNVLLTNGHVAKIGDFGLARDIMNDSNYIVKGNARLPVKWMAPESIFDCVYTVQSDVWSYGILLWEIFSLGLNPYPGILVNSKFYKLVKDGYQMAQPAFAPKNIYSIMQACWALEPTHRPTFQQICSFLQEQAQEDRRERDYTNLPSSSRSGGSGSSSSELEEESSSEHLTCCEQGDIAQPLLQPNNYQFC
Chain of Insulin-like growth factor 1 receptor (Homo sapiens) (P08069 31-736 limits assumed): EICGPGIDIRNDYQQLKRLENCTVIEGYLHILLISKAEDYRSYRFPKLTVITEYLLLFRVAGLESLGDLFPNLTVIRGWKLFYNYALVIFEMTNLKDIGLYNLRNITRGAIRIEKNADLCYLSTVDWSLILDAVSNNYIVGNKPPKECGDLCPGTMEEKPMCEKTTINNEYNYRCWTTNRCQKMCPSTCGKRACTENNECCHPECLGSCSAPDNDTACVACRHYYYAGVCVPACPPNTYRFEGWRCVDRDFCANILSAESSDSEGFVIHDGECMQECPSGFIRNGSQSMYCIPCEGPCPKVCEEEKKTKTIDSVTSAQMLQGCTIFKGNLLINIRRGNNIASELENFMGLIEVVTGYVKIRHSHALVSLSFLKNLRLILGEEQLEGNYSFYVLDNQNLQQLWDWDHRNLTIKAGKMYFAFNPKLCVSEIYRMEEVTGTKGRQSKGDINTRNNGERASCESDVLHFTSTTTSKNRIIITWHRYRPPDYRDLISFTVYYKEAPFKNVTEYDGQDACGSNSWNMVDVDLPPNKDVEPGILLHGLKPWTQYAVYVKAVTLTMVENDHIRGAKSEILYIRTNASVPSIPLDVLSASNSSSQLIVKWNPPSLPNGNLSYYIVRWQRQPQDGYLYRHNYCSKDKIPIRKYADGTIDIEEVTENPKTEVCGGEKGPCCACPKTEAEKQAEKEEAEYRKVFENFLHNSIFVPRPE
Chain of Insulin-like growth factor 1 receptor (Homo sapiens) (P08069 741-1367 limits assumed): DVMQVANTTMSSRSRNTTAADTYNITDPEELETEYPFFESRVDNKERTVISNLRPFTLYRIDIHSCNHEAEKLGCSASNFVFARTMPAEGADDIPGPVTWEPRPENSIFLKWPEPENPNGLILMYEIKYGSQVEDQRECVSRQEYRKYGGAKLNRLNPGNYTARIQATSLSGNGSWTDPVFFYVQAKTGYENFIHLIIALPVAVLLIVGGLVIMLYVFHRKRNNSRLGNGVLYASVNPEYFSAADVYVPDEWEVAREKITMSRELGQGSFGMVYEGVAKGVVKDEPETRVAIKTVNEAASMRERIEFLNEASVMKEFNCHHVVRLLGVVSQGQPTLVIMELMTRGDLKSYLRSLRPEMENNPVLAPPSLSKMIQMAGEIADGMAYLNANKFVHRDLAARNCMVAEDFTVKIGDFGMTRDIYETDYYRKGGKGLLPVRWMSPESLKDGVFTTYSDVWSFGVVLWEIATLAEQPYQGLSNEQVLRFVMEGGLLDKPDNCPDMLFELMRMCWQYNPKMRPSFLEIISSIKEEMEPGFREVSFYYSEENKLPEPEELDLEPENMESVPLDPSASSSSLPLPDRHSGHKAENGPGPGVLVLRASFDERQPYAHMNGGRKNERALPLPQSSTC
Chain of Serine/threonine-protein kinase PLK1 (Homo sapiens) (P53350 whole entry): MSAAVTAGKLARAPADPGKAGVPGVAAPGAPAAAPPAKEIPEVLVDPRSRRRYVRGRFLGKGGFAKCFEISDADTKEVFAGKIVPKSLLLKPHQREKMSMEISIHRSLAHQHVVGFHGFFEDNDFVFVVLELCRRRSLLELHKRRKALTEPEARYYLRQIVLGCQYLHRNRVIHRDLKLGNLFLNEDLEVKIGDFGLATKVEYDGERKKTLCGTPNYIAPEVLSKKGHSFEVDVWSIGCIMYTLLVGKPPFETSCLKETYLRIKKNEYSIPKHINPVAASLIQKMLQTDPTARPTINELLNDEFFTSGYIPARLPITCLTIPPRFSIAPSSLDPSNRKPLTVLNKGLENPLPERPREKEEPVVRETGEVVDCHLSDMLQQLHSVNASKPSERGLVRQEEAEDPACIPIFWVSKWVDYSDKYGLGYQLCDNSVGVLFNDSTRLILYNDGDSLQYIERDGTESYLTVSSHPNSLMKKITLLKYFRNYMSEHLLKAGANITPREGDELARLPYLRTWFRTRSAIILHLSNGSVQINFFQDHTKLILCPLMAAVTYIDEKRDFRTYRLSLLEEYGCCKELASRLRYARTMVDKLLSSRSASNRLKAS
Chain of Tyrosine-protein kinase HCK (Homo sapiens) (P08631 2-526 limits assumed): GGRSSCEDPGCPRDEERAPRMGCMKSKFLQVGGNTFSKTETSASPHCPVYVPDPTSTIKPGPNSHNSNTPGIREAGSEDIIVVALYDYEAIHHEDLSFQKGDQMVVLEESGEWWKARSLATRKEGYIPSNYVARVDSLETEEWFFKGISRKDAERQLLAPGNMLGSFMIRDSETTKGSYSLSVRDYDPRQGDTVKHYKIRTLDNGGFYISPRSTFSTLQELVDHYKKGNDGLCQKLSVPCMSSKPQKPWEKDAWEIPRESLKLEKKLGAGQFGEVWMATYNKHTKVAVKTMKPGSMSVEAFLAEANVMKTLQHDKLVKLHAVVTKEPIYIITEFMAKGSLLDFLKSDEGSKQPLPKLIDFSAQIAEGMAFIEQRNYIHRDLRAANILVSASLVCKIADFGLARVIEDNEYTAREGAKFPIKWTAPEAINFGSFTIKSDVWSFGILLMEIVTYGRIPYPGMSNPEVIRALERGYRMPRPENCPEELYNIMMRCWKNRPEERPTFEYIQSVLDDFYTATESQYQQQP

Regarding `NS(=O)(=O)c1ccc(-c2ccc3c(NC(=O)C4CC4)n[nH]c3c2)cc1`, the inhibition was found to be 3.68% in experiment [1]; 2.16% in experiment [2]; 2.23% in [3]; 2.82% in experiment [4]; 8.24% in experiment [5]; 0.96% in experiment [6]. Besides, the inhibition amounted to 1.51% in experiment [7]; 0.18% in experiment [8]; 1.78% in experiment [9]; 1.45% in [10]; 2.42% in experiment [11]; 4.22% in experiment [12]. For the same molecule, the inhibition in experiment [13] came out at 9.28%; in [14] it was 0.89%; in [15] it was 1.61%; in [16] it was 1.23%; in experiment [17], 2.43%; in [18], 3.82%. Further, the inhibition amounted to 2.73% in [19] and 1.9% in experiment [20].
Take `CCn1c(-c2nonc2N)nc2c(C#CC(C)(C)O)ncc(OCC3CCNCC3)c21`: the inhibition in [1] is 8.54%; in experiment [2] it was 4.55%; in [3], 3.24%; in experiment [4], 9.22%; in experiment [5], 0.35%; in [6], -2.47%. For the same molecule, the inhibition is 34.8% in experiment [7]; 1.63% in [8]; 1.19% in [9]; -4.47% in experiment [10]; 2.15% in [11]; 2.07% in [12]. Also, the inhibition was 5.41% in experiment [13]; -3.92% in experiment [14]; -4.46% in experiment [15]; 2.75% in experiment [16]; 1.72% in experiment [17]; 2.1% in experiment [18]. Besides, the inhibition in experiment [19] was 2.17%; in [20], -2.28%.
Regarding `COc1cc(C=NNc2ncnc3c2cnn3Cc2ccccc2)ccc1O`, the inhibition in experiment [1] is -0.84%; in [2] it was -3.5%; in [3] it was -2.85%; in experiment [4], -6.4%; in experiment [5] it was 2.91%; in experiment [6], 0.12%. For the same molecule, the inhibition came out at 0.41% in experiment [7]; 14.5% in experiment [8]; 58.7% in [9]; 6.12% in [10]; 4.87% in [11]; 3.29% in experiment [12]. The inhibition in experiment [13] is 33.7%; in [14], -3.54%; in [15], -1.6%; in experiment [16], -3.1%; in experiment [18] it was -3.04%; in [19] it was -4.41%. Moreover, the inhibition in experiment [20] is -1.61%.

What is called inhibition is the change of the read-out against control, counted positive when it falls.
